# Assay results: PubChem BioAssay (NCI)
# This is part of a sample that, as a whole, favours compounds with a hit. Of some 79,000 tested, about 15% had one in any assay. Unmarked numbers belong to inactive results. Active and inactive are the calls of the source. Cut-off read from the data, not from the text of the source: active = growth inhibition above about 70%; inactive = the rest.
# Experiments:
# [1] = NCI Yeast Anticancer Drug Screen. Data for the sgs1 strain (AID 173);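 note: 0% = growth of vehicle-only control cultures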; conditions: S. cerevisiae sgs1 mutant, hits give high values
# In short: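 Compounds applied to genetically altered yeast; growth compared with vehicle-treated cultures to give % inhibition.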
# [2] = NCI Yeast Anticancer Drug Screen. Data for the rad18 strain (AID 177); conditions: S. cerevisiae rad18 mutant growth inhibition, hits give high values
# In short: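 Compounds are applied to a repair-deficient yeast strain, and growth is compared with that of vehicle-treated cultures to give percent inhibition.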
smiles,measurement,setting,value
NNC(=O)CCc1cc2ccccc2c2ccccc12,growth inhibition,[1]; at 1.2 µM,-20%
same,growth inhibition,[1]; at 3.7 µM,-8%
same,growth inhibition,[1]; at 11.0 µM,9%
same,growth inhibition,[1]; at 33.0 µM,43%
same,growth inhibition,[1]; at 100.0 µM,99% (active)
same,growth inhibition,[2]; at 1.2 µM,-6%
same,growth inhibition,[2]; at 3.7 µM,-5%
same,growth inhibition,[2]; at 11.0 µM,0%
same,growth inhibition,[2]; at 33.0 µM,30%
same,growth inhibition,[2]; at 100.0 µM,99% (active)
